FLuc counter – firefly luciferase modulation, counter-screen for miR-21 project; P08659; purified FLuc, Km substrates, luminescence inhibition; Potency, µM (highest dose often 57.5 µM), without a hit: at the highest dose activity change, negative = inhibition, hits mostly inhibitors; 360,000 tested, 6.9% active;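 note: plate controls were vehicle for no effect and reference inhibitor for full effect; nearly all actives have a fitted effect of over 55% in size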
Target sequence (P08659 whole entry, looked up): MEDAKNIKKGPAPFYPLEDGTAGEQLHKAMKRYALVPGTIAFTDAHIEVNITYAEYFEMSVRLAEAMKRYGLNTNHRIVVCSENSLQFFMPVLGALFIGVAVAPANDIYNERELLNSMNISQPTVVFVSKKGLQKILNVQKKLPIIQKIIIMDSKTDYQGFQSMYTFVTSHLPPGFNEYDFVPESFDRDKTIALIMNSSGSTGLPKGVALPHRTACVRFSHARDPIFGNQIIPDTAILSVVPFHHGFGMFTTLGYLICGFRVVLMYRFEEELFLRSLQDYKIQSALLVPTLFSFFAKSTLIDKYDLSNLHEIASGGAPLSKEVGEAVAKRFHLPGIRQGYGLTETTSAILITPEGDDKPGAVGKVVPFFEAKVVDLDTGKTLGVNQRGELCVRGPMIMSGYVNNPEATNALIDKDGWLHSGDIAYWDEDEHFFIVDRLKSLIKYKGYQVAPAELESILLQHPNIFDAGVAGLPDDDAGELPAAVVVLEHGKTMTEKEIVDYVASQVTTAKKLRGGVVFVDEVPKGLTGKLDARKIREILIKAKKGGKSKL
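Biochemical qHTS of compounds, final roughly 60 µM downward over six points, against 10 nM purified firefly luciferase using Km concentrations of substrates (10 uM D-luciferin, 10 uM ATP) in Tris acetate pH 7.5 buffer; luminescence output.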
ELG1 genotoxic – genotoxicity induction in ELG1-luciferase HEK293T cells. Potency, µM (top dose mostly 46 µM), inactives show at the highest dose activity change, positive = activation, usual class: activators. HEK293T ELG1-luciferase reporter, luminescence, 16 h. AID 504466. 330,000 tested, 1.3% active; note: % of control where 0% means no effect; nearly all actives have a fitted effect of over 60% in size
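Genotoxicity was scored as increased ELG1-luciferase reporter signal, measured by ONE-Glo luminescence (30 min, room temperature). Compound or vehicle exposure of the HEK293T reporter cells lasted 16 hr at 37°C.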
Rab9 promoter act – activators of Rab9 promoter; Potency, µM (highest dose often 9.22 µM), for the others: top-dose activation, negative = inhibition, actives largely listed as activators; 320,000 tested, 2.8% active; AID 485297; Huh7 Rab9 promoter-luciferase reporter, luminescence, 24 h; note: % of control where 0% means no effect; nearly all actives have a fitted effect of over 60% in size
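Measured in stably transfected Huh7 cells bearing a Rab9 promoter–luciferase construct: 24 h compound treatment at 37 °C, followed by luminescence detection.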
ELG1 DNA repair – inhibitors of ELG1-dependent DNA repair in HEK293T cells; HEK293T ELG1-luciferase reporter, luminescence, 16 h; DNA damage induced by 5-fluorouridine; Potency, µM (top dose mostly 46.1 µM), for inactives: at the top dose activity change, negative = inhibition, usual class: inhibitors; 330,000 tested, 2.3% active; note: % is set by controls: 0 for no effect and ±100 for the full control effect; nearly all actives have a fitted effect of over 55% in size
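In this reporter screen, reduction of luminescence relative to DMSO vehicle indicated activity. Compounds and 5-fluorouridine were added together to 2,000 cells per well, incubated for 16 hr at 37 °C, then developed with ONE-Glo.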
NPC1 promoter act – NPC1 promoter activation | Huh7 NPC1 promoter luciferase reporter, 24 h | Potency, µM (doses to about 9.22 µM), inactives show top-dose activation, hits mostly activators | 320,000 tested, 2.4% active; note: % of control where 0% means no effect; nearly all actives have a fitted effect of over 60% in size
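Compounds in DMSO were transferred onto Huh7 NPC1-luciferase reporter cells pre-incubated 2 h; after 24 h at 37 °C, Amplite reagent was dispensed and luminescence recorded 10 min later.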
SMN2 splice up – SMN2 splice variant enhancement; HEK293 SMN2-luciferase splicing reporter, luminescence, 30-36 h; Potency, µM (highest dose often 46.1 µM), inactives show top-dose activity change, positive = activation, most hits filed as activators; 210,000 tested, 2.8% active; note: % of control where 0% means no effect; nearly all actives have a fitted effect of over 55% in size
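HEK293 cells carry an SMN2 minigene-luciferase reporter in which exon 7 inclusion puts luciferase in frame. Cells were seeded at 2000 cells/well, attached for 10-12 hours, then exposed to compounds for 30-36 hours at 37C before ONE-Glo luminescence.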
Numbers without * were called inactive; u = inconclusive; x = not tested or not shown; [ ] = remark or other dose. Shown are actives, neighbours in structure and some others; about 9.2% of the full set was active somewhere. Calls come from the whole dose curve; as a rule, active = well fitted curve in the direction sought with a large enough effect; inconclusive = small, poorly fitted or top-dose-only effect, or another doubt; inactive = no such curve, though single readings can be large; an effect the other way counts as inactive or inconclusive. Potency is the fitted concentration of half-maximal effect.

SMILES	FLuc counter	ELG1 genotoxic	Rab9 promoter act	ELG1 DNA repair	NPC1 promoter act	SMN2 splice up
COc1ccc(C(=O)n2c(SC)nc3cc4c(cc32)OCCO4)cc1	19µM*	u	29%	u	17%	9%
O=C(CN1C(=O)c2ccccc2C1=O)NCCOc1ccccc1	0%	-3%	-2%	3%	-4%	x
Cc1ccc(N2CC(C(=O)Nc3ccc(S(=O)(=O)NCC4CCCO4)cc3)CC2=O)cc1C (configuration not stated)	-4%	-1%	-3%	3%	0%	x
O=C(CN1CCN(c2cccc(Cl)c2)CC1)Nc1ccc([N+](=O)[O-])cc1C(=O)Nc1ccccc1F	2%	-8%	-1%	15µM*	-1%	-26%
COc1ccc([N+](=O)[O-])cc1NCc1ccco1	5%	10%	1%	29%	3%	x
COc1cc(NC(=O)c2ccccc2Cl)c(OC)cc1NC(=O)CN1CCCCC1	-7%	0%	-1%	1%	-1%	x
CN(C)CCn1c(=S)[nH]c2ccccc2c1=O	0%	5%	1%	2%	14%	11%
Cc1ccc(Nc2cc(C)c3ccc(O)cc3n2)cc1C	17µM*	13%	1%	u	3%	x
O=C(/C=C/Nc1ccccc1F)c1cccs1	0.24µM*	u	4µM*	u	u	2µM*
Cc1nc(NC(=O)c2ccccc2)sc1-c1csc(Nc2ccc(F)cc2)n1	7.6µM*	-12%	-2%	u	-5%	-46%
CCOC(=O)N1CCC(NC(=O)C2CCN(C(=O)c3cc4sccc4n3CC)CC2)CC1	2%	-10%	-9%	23µM*	1%	x
COCCNC(=O)c1c[nH]c2ccc(S(=O)(=O)N3CCc4ccccc43)cc2c1=O	-20%	-15%	-3%	10µM*	-11%	x
CCN1CCN(C(=O)Cn2ncc3c4ccccc4n(Cc4ccccc4)c3c2=O)CC1	-7%	x	x	x	x	-11%
Cn1nc(-c2ccccc2F)c2cc(C(=O)Nc3ccc4c(c3)OCCO4)sc21	9.5µM*	11%	10%	u	-3%	29%
Cc1cc(C(=O)OCC(=O)NCCc2ccccc2)c2ccccc2n1	6%	2%	2%	13%	1%	x
CCOC(=O)c1ccc(NS(=O)(=O)c2ccc3[nH]c4c(c3c2)CCCCC4)cc1	-13%	x	x	x	x	x
CC(C)CC1NC(=O)N(CC(=O)NC2CCCc3ccccc32)C1=O (configuration not stated)	-1%	-1%	-3%	-15%	-3%	19%
COc1ccc(Nc2ncnc3onc(-c4ccc(Cl)cc4)c23)cc1Cl	1%	x	x	x	x	-17%
Cc1c(NC(=O)/C(C#N)=C/c2ccc(-c3ccc(Cl)cc3)o2)c(=O)n(-c2ccccc2)n1C	u	-9%	-1%	16µM*	-6%	-35%
Cc1ccc(C(=O)Nc2cccc(S(=O)(=O)N3CCCCC3)c2)cc1[N+](=O)[O-]	-14%	-5%	-11%	11µM*	-5%	x
CC(C)(C)c1ccc(/C=C/C(=O)c2ccc(NC3=NCCCS3)cc2)cc1	15µM*	-11%	-3%	-13%	1%	-107%
S=C(NC1CCCCC1)N(CCc1nc2ccccc2[nH]1)C1CCCC1	5%	-5%	-6%	23µM*	-4%	-61%
COC(=O)c1ccc2c(=O)[nH]c(COC(=O)c3c(-c4ccccc4Cl)noc3C)nc2c1	3%	14%	-6%	u	0%	x
COc1ccc(CCNC(=O)c2ccc(CNS(=O)(=O)c3cccc(Cl)c3)cc2)cc1OC	-1%	-8%	6%	23µM*	-4%	-39%
O=C(Nc1ccc2ccccc2c1)c1ccc(Cl)cc1Cl	0.34µM*	2.1µM*	0.4µM*	u	0.22µM*	x

Source: PubChem BioAssay (National Center for Advancing Translational Sciences (NCATS))
